The campaign covered roughly 5,500 compounds. About 2,000 (36%) were called active. Roughly 18% stayed inconclusive and do not appear here. No stated cut-off is given here; in the data, active means normalized growth mostly below about 0.91 (no sharp cut-off); inconclusive means no clear call, values can overlap the other calls; inactive means mostly above about 0.92. The list shows a part of the results.
Test: chemical genetic growth profiling, strain panel (AID 1159580);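 further: tested at 20 µM; growth read once vehicle control cultures reached saturation at 30 °C; 1 = growth at the plate median or of vehicle wells; lower values mean less growth of the strain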
Settings: growth OD

Measured: normalized growth

COC(=O)c1ccccc1-n1cccc1C(=O)OC
inactive: S. cerevisiae deletion strains, locus YAL013W, strain DEP1, active compounds read low 0.981 | S. cerevisiae deletion strains, locus YBR229C, strain ROT2, active compounds read low 0.975 | S. cerevisiae deletion strains, locus YDL101C, strain DUN1, active compounds read low 0.971 | S. cerevisiae deletion strains, locus YDL134C, strain PPH21, active compounds read low 0.997 | S. cerevisiae deletion strains, locus YDR150W, strain NUM1, active compounds read low 1.01 | S. cerevisiae deletion strains, locus YEL061C, strain CIN8, active compounds read low 0.994 | S. cerevisiae deletion strains, locus YGR078C, strain PAC10, active compounds read low 0.982 | S. cerevisiae deletion strains, locus YGR229C, strain SMI1, active compounds read low 1.02 | S. cerevisiae deletion strains, locus YHR030C, strain SLT2, active compounds read low 1.04 | S. cerevisiae deletion strains, locus YHR087W, strain rtc3, active compounds read low 0.96 | S. cerevisiae deletion strains, locus YJL187C, strain SWE1, active compounds read low 0.996 | S. cerevisiae deletion strains, locus YJR043C, strain POL32, active compounds read low 0.993 | S. cerevisiae deletion strains, locus YJR075W, strain HOC1, active compounds read low 1.05 | S. cerevisiae deletion strains, locus YLR039C, strain RIC1, active compounds read low 0.97 | S. cerevisiae deletion strains, locus YLR058C, strain SHM2 (second series), active compounds read low 0.989 | S. cerevisiae deletion strains, locus YLR085C, strain ARP6, active compounds read low 1.03 | S. cerevisiae deletion strains, locus YLR262C, strain YPT6, active compounds read low 0.973 | S. cerevisiae deletion strains, locus YML094W, strain GIM5, active compounds read low 0.957 | S. cerevisiae deletion strains, locus YMR219W, strain ESC1, active compounds read low 0.99 | S. cerevisiae deletion strains, locus YMR263W, strain SAP30, active compounds read low 1.02 | S. cerevisiae deletion strains, locus YNL153C, strain GIM3, active compounds read low 1 | S. cerevisiae deletion strains, locus YNL298W, strain CLA4 (second series), active compounds read low 0.988 | S. cerevisiae deletion strains, locus YNL322C, strain KRE1, active compounds read low 0.992 | S. cerevisiae deletion strains, locus YNR030W, strain Alg12, active compounds read low 0.973 | S. cerevisiae deletion strains, locus YOL006C, strain TOP1, active compounds read low 0.969 | S. cerevisiae deletion strains, locus YPL055C, strain LGE1, active compounds read low 0.972 | S. cerevisiae deletion strains, locus YPL241C, strain CIN2, active compounds read low 0.969 | S. cerevisiae deletion strains, locus YPR135W, strain CTF4, active compounds read low 0.943 | S. cerevisiae strains, strain wild type, active compounds read low 0.993

From PubChem BioAssay AID1159580 (chemical genetic matrix, 2015)
